Results on 16 compounds are retold here after PubChem BioAssay.

The structures appear in SMILES notation. Calls of active or inactive are those of the source.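 How the source made its calls, unless noted: active means compound raises insulin release from rat beta cells at 5 mM glucose, no numeric limit stated; inactive means the rest.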

A short description of assay [1]: Wnt pathway potentiators raising nuclear beta-catenin – imaging, WNT3A-conditioned medium, mouse C2C12, NPC library, primary screen (AID 1117326; in the data active means nuclear beta-catenin stimulation mostly above about 4.2%, no sharp cut-off; inactive means mostly below about 10%; further: reference of the scale not given here). The note with it: stronger effect = higher value.
Assay [2] in a line: stimulators of insulin release from INS-1E, primary screen, cell-based, 5 mM glucose, NPC library (AID 1117329). Further: reference of the scale not given here. The conditions noted are these: rat INS-1E insulin secretion, at 10 µM, stronger effect = higher value.
Assay [3] in a line: growth inhibition of GSK3B-pretreated HCT116 cells – cell-based, CellTiter-Glo, 0.2 to 20 µM (AID 1117336;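 active means compounds lowering colon cancer cell viability after pretreatment blocking the GSK3B kinase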). The note with it: HCT116 viability after GSK3B inhibitor, at 20 µM, stronger effect = higher value. (ATP-based viability assays read luminescence as a measure of living cells.)
The nature of assay [4]: inhibition of endothelial tube formation, primary screen, imaging, VEGF stimulated, CD31 staining, tube area, NPC library (AID 1117340;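 active means compound that reduces growth-factor-driven endothelial tube area in a mixed cell culture, no cutoff stated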). The note with it: VEGF-stimulated ADSC/ECFC co-culture, at 10 µM, stronger effect = higher value.
Assay [5] in a line: GLP1 release stimulators, primary, NCI-H716, NPC library (AID 1117341;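 active means compound raises GLP1 secretion from the human gut endocrine cells, with no numeric limit stated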; further: reference of the scale not given here). The note with it: NCI-H716 cells, at 10 µM, stronger effect = higher value.
Assay [6] can be described thus: HCT116 colon cancer cell growth inhibition, primary screen, CellTiter-Glo luminescence, NPC library (AID 1117342;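 active means compounds that lower survival of HCT116 colon cancer cells in the luminescence readout, no numeric limit stated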). The conditions noted are these: at 20 µM (top of the series).
Assay [7] can be described thus: reduced SW480 viability measured with CellTiter-Glo, NPC library, primary (AID 1117343;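 active means compounds that lower viability of the colon cancer cells in the luminescence readout, with no numeric limit stated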). The conditions noted are these: CellTiter-Glo luminescence; at 20 µM (top of the series).
Assay [8] in a line: NPC library primary testing for decreased DLD-1 cell viability via CellTiter-Glo (AID 1117346;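 active means compounds that lower survival of DLD-1 colon cancer cells in the luminescence readout, no cutoff given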). The conditions noted are these: DLD-1 viability, CellTiter-Glo luminescence; at 20 µM (top of the series).

On to `O=C(O)Cn1c(=O)n(Cc2ccc(Br)cc2F)c(=O)c2ccc(Cl)cc21`, for which the nuclear beta-catenin stimulation in assay [1] (at 10 µM) was 1.1% (inactive); in assay [1] (stimulation, at 2 µM) it was -0.9%. The insulin secretion stimulation in assay [2] is 2.4% (inactive). Further, the viability decrease in assay [3] was 4.6% (inactive). Further, in assay [4], the tube area decrease is 21.7% (inactive). Moreover, the GLP1 secretion stimulation in assay [5] was -1.6% (inactive). For the same compound, the inhibition of viability in assay [6] is 5% (inactive). Moreover, the viability decrease (inhibition) in assay [7] was -2.1% (inactive); in assay [8] it was -18.7% (inactive).
As for `CN[C@H](CC(C)C)C(=O)N[C@H]1C(=O)N[C@@H](CC(N)=O)C(=O)N[C@H]2C(=O)N[C@H]3C(=O)N[C@H](C(=O)N[C@H](C(=O)O)c4cc(O)cc(O)c4-c4cc3ccc4O)[C@H](O)c3ccc(c(Cl)c3)Oc3cc2cc(c3O[C@@H]2OC(CO)[C@@H](O)[C@H](O)[C@@H]2O[C@H]2C[C@](C)(N)[C@H](O)[C@H](C)O2)Oc2ccc(cc2Cl)[C@H]1O` (some centres undefined), the nuclear beta-catenin stimulation in assay [1] (at 10 µM) is -0.7% (inactive); in assay [1] (stimulation, at 2 µM) it was 2.4%. Besides, the insulin secretion stimulation in assay [2] is -0.1% (inactive). Further, in assay [3], the viability decrease is -6.3% (inactive). Also, the tube area decrease in assay [4] was 7.3% (inactive). Moreover, in assay [5], the GLP1 secretion stimulation was -0.9% (inactive). Further, the inhibition of viability in assay [6] was -1.3% (inactive). The viability decrease (inhibition) in assay [7] is 5% (inactive); in assay [8], -10% (inactive).
As to `CCCCCCCCCCCCCC[N+](C)(C)Cc1ccccc1`, the nuclear beta-catenin stimulation was 55% (active) in assay [1] (at 10 µM) and -0.7% in assay [1] (stimulation, at 2 µM). Also, in assay [2], the insulin secretion stimulation is 3.5% (inactive). In assay [3], the viability decrease was 99.5% (active). In addition, the tube area decrease in assay [4] is 109% (active). Moreover, in assay [5], the GLP1 secretion stimulation is -0.6% (inactive). Further, the inhibition of viability in assay [6] is 99.2% (active). Further, the values for the viability decrease (inhibition) in assay [7] and in assay [8] were 101% (active) and 102% (active), respectively.
`COc1ccccc1OC(=O)Oc1ccccc1OC`: the nuclear beta-catenin stimulation in assay [1] (at 10 µM) was 1.1% (inactive); in assay [1] (stimulation, at 2 µM) it was 0.3%. Besides, the insulin secretion stimulation in assay [2] was -2.4% (inactive). Besides, in assay [3], the viability decrease was 6.05% (inactive). In addition, in assay [4], the tube area decrease is 14.8% (inactive). Besides, the GLP1 secretion stimulation in assay [5] was 1.6% (inactive). Moreover, in assay [6], the inhibition of viability is 3.6% (inactive). Also, the viability decrease (inhibition) in assay [7] is 31.6% (inactive); in assay [8], 14.4% (inactive).
In the case of `NNc1nnc(NN)c2ccccc12`, the nuclear beta-catenin stimulation in assay [1] (at 10 µM) was 3.3% (inactive); in assay [1] (stimulation, at 2 µM), 1.4%. Further, the insulin secretion stimulation in assay [2] was -1.8% (inactive). Moreover, in assay [3], the viability decrease was -0.85% (inactive). Besides, the tube area decrease in assay [4] was 40.1% (active). In assay [5], the GLP1 secretion stimulation was -3.3% (inactive). Also, the inhibition of viability in assay [6] is 22.6% (inactive). In addition, the viability decrease (inhibition) was 22.7% (inactive) in assay [7] and 6.6% (inactive) in assay [8].
Consider `CCCCCC1Nc2cc(C(F)(F)F)c(S(N)(=O)=O)cc2S(=O)(=O)N1` (centres undefined), for which the nuclear beta-catenin stimulation was 0.5% (inactive) in assay [1] (at 10 µM) and -0.2% in assay [1] (stimulation, at 2 µM). Further, the insulin secretion stimulation in assay [2] is 2% (inactive). Further, the viability decrease in assay [3] is 13.4% (inactive). Moreover, the tube area decrease in assay [4] is 9.2% (inactive). For the same compound, the GLP1 secretion stimulation in assay [5] is -0.1% (inactive). The inhibition of viability in assay [6] was 43% (inactive). Besides, the viability decrease (inhibition) was 0.7% (inactive) in assay [7] and 31.7% (inactive) in assay [8].
On to `CCCCCCCCCCCCCCCCCCNC(=O)OC1CCN(C(=O)OC[C@H](COC(=O)N(Cc2cccc[n+]2CC)C(=O)c2ccccc2OC)OC)CC1`, for which the nuclear beta-catenin stimulation in assay [1] (at 10 µM) was 10.2% (inactive); in assay [1] (stimulation, at 2 µM), 0.5%. Further, in assay [2], the insulin secretion stimulation was 117% (active). Moreover, the viability decrease in assay [3] was 110% (active). For the same compound, the tube area decrease in assay [4] was 111% (active). Also, in assay [5], the GLP1 secretion stimulation was 213% (active). In addition, in assay [6], the inhibition of viability was 112% (active). The viability decrease (inhibition) was 131% (active) in assay [7] and 101% (active) in assay [8].
For `C[C@H](CCC(=O)O)[C@H]1CC[C@H]2[C@@H]3CC[C@@H]4C[C@H](O)CC[C@]4(C)[C@@H]3C[C@H](O)[C@]12C`, the nuclear beta-catenin stimulation in assay [1] (at 10 µM) is -0.7% (inactive); in assay [1] (stimulation, at 2 µM), -1.1%. In assay [2], the insulin secretion stimulation was 1% (inactive). Besides, the viability decrease in assay [3] was 37.6% (inactive). In addition, the tube area decrease in assay [4] is 0% (inactive). In assay [5], the GLP1 secretion stimulation is -5% (inactive). The inhibition of viability in assay [6] was 57% (active). The viability decrease (inhibition) was 35.7% (inactive) in assay [7] and 9.8% (active) in assay [8].
For `NC(=O)NNc1ccccc1`, the nuclear beta-catenin stimulation is 3.2% (inactive) in assay [1] (at 10 µM) and 0.7% in assay [1] (stimulation, at 2 µM). The insulin secretion stimulation in assay [2] is -1.9% (inactive). Also, the viability decrease in assay [3] was -9.75% (inactive). The tube area decrease in assay [4] is 16% (inactive). Moreover, the GLP1 secretion stimulation in assay [5] was 1.4% (inactive). Also, the inhibition of viability in assay [6] is -3% (inactive). Further, the results for the viability decrease (inhibition) in assay [7] and in assay [8] were 30.5% (inactive) and 7.45% (inactive), respectively.
On to `[O-][n+]1ccccc1SSc1cccc[n+]1[O-]`, for which the nuclear beta-catenin stimulation is 78.1% (active) in assay [1] (at 10 µM) and 34% in assay [1] (stimulation, at 2 µM). Moreover, the insulin secretion stimulation in assay [2] is -0.2% (inactive). Also, the viability decrease in assay [3] is 51% (active). For the same compound, the tube area decrease in assay [4] was 103% (active). Also, in assay [5], the GLP1 secretion stimulation is 15.1% (inactive). Besides, the inhibition of viability in assay [6] is 51.9% (active). Besides, the viability decrease (inhibition) in assay [7] was -68.5% (inactive); in assay [8], 1.15% (inactive).
Consider `C[C@@H](CN(C)C)CN1c2ccccc2Sc2ccccc21`, for which the nuclear beta-catenin stimulation is 3% (inactive) in assay [1] (at 10 µM) and -0.4% in assay [1] (stimulation, at 2 µM). The insulin secretion stimulation in assay [2] was 15.1% (active). For the same compound, the viability decrease in assay [3] is -61.3% (inactive). Further, the tube area decrease in assay [4] was 0.6% (inactive). The GLP1 secretion stimulation in assay [5] was 10.3% (inactive). Besides, the inhibition of viability in assay [6] was 45.3% (inactive). Also, the viability decrease (inhibition) was 103% (active) in assay [7] and 48.3% (inactive) in assay [8].
Consider `O=P(O)(O)C(Sc1ccc(Cl)cc1)P(=O)(O)O`, for which the nuclear beta-catenin stimulation in assay [1] (at 10 µM) is 1.7% (inactive); in assay [1] (stimulation, at 2 µM), 1.6%. In assay [2], the insulin secretion stimulation is 3.9% (inactive). Further, the viability decrease in assay [3] was -2.7% (inactive). Also, the tube area decrease in assay [4] was 1% (inactive). Moreover, the GLP1 secretion stimulation in assay [5] was -2.7% (inactive). Moreover, in assay [6], the inhibition of viability was 4.3% (inactive). Further, the viability decrease (inhibition) in assay [7] is 2.6% (inactive); in assay [8], 2% (inactive).
On to `CCCCCCCC[N+](C)(C)CCCCCCCC`, for which the nuclear beta-catenin stimulation was -3.8% (inactive) in assay [1] (at 10 µM) and 34.4% in assay [1] (stimulation, at 2 µM). In assay [2], the insulin secretion stimulation was -3% (inactive). Also, the viability decrease in assay [3] is 99.5% (active). In addition, the tube area decrease in assay [4] was 108% (active). In addition, the GLP1 secretion stimulation in assay [5] is -2.7% (inactive). Besides, the inhibition of viability in assay [6] was 99.6% (active). The viability decrease (inhibition) in assay [7] was 102% (active); in assay [8], 101% (active).
`CC(C)[C@H](N)C(=O)O`: the nuclear beta-catenin stimulation in assay [1] (at 10 µM) is -0.1% (inactive); in assay [1] (stimulation, at 2 µM) it was 1.3%. Moreover, the insulin secretion stimulation in assay [2] was 0.4% (inactive). Further, the viability decrease in assay [3] is -2.3% (inactive). In addition, the tube area decrease in assay [4] is -14.8% (inactive). For the same compound, the GLP1 secretion stimulation in assay [5] was -4.1% (inactive). For the same compound, in assay [6], the inhibition of viability was 1.3% (inactive). Moreover, the results for the viability decrease (inhibition) in assay [7] and in assay [8] were 11.9% (active) and 14.8% (inactive), respectively.
Take `COc1ccc(/C(C)=C/C(=O)O)c(OC)c1`: the nuclear beta-catenin stimulation was 1.2% (inactive) in assay [1] (at 10 µM) and 0.1% in assay [1] (stimulation, at 2 µM). The insulin secretion stimulation in assay [2] is -0.4% (inactive). Moreover, the viability decrease in assay [3] was 10.1% (inactive). Moreover, the tube area decrease in assay [4] was -9.3% (inactive). The GLP1 secretion stimulation in assay [5] is 1.3% (inactive). In addition, the inhibition of viability in assay [6] was -0.3% (inactive). The viability decrease (inhibition) in assay [7] was -19.9% (inactive); in assay [8], -10.1% (inactive).
As to `COc1ccc2c(c1)CCCC2=O`, the nuclear beta-catenin stimulation in assay [1] (at 10 µM) is 1.5% (inactive); in assay [1] (stimulation, at 2 µM) it was -0.1%. In addition, in assay [2], the insulin secretion stimulation was 1.3% (inactive). In assay [3], the viability decrease is 5.2% (inactive). The tube area decrease in assay [4] was 13.5% (inactive). In addition, the GLP1 secretion stimulation in assay [5] was 0.1% (inactive). Also, the inhibition of viability in assay [6] is 8.5% (inactive). In addition, the viability decrease (inhibition) in assay [7] was -3.8% (inactive); in assay [8], -12% (inactive).
